Bioassay records (PubChem)
C8 TRAIL sens: sensitizes caspase-8 expressing cells to TRAIL; inhibition (viability loss, TRAIL sensitization), % at 10 µM; 360,000 tested, 1% active; NB7+C8 cells + TRAIL, ATPlite viability luminescence;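 active = compounds causing at least 50% loss of cell viability in the single-dose screen, relative to plate controls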
TWEAK Fn14 block: blocks TWEAK-Fn14 interaction in a reporter cell assay. TWEAK-stimulated Fn14 reporter cells, luciferase luminescence, 8 h. AID 1159606. 360,000 tested, 2% active. inhibition, % at 10 µM; in the data active = inhibition above about 50%
HIF-2a block: blocks HIF-2a reporter activity; inhibition, % at 18.8 µM; 786-0 RCC cells HIF-2a reporter, luciferase luminescence, overnight; 360,000 tested, 0.72% active;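 active = inhibition of the luminescence signal of 40% or more relative to plate controls, in a single-dose primary screen at 18.75 µM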
aSyn UTR inh: 5' untranslated region of α-synuclein, MLPCN primary screen | alpha-synuclein 5'UTR reporter, inhibitor activity | inhibition, % (tested at 7.5 µM) | 300,000 tested, 0.82% active | AID 1813; in the data active = inhibition above about 60%;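 note: H4 neuroglioblastoma cells stably carrying SNCA 5'UTR luciferase fusion; 0% = DMSO wells and 100% = positive control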
HSP90 refold inh: blocks HSP90-mediated luciferase refolding in reticulocyte lysate; Rabbit reticulocyte lysate, luciferase refolding luminescence, 3 h; inhibition, % at 5.6 µM; 290,000 tested, 0.91% active;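 active = inhibition above the screen-wide mean plus 3 SD, computed separately per campaign, cut at about 16% in these data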;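 note: 0% = DMSO wells and 100% = 60 µM geldanamycin wells; inhibitors lower the luminescence because luciferase stays unfolded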
TROY signal inh: TROY signaling inhibition. AID 1347056. Q293 LMP1-TROYcd NF-kB luciferase reporter, 4 h. 360,000 tested, 0.98% active. inhibition, % at 10 µM;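 active = compounds whose plate-normalised and pattern-corrected inhibition of the luciferase reporter signal at the single screening dose is 50% or more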
* hit, by the source's call; · = no result shown; ! = repeats disagree. The list is not random: actives were taken first. Their share in the collection is about 3.9%.

SMILES | C8 TRAIL sens | TWEAK Fn14 block | HIF-2a block | aSyn UTR inh | HSP90 refold inh | TROY signal inh
COc1ccc(C2CC=C(C(C)=O)CN2S(=O)(=O)c2ccc(C)cc2)cc1 (stereo not drawn) | 30 | -28 | -15 | · | · | -7
Nc1nc2cc(Cl)c(Br)cc2o1 | 2 | 3 | -59 | · | · | 2
Cc1cc(Br)ccc1NC(=O)CN(C)C(=O)c1cc(S(=O)(=O)N(C)C)ccc1N1CCCC1 | -9 | 88* | 16 | 4 | -2 | -5
CCOC(=O)c1cc2c(c(CCO)n1)[C@@H](CCO)N(S(=O)(=O)C(C)(C)C)C2 | -8 | 16 | 6 | · | · | 0
O=C(NNC(=O)c1cccnc1SCc1cccc([N+](=O)[O-])c1)c1ccccn1 | 38 | 4 | 17 | 103* | -1 | -6
Oc1c(Br)cc(Br)cc1CNc1cccc2cccnc12 | -8 | 19 | -4 | 38 | 13 | 23
CN(C)CCCN(C(=O)c1ccc(S(=O)(=O)N(C)C2CCCCC2)cc1)c1nc2ccc(F)cc2s1 | 23 | -2 | 1 | 3 | 1 | -12
CCCC(C(=O)NC(C)(C)C)N(C(=O)c1snc(C(N)=O)c1N)c1ccc2c(c1)OCCO2 (stereo not drawn) | -3 | 86* | 35 | -46 | 1 | 82*
COc1cc2c(cc1OC)C(c1ccc(-c3ccc(Cl)c(Cl)c3)o1)=NCC2 | 23 | 75* | 2 | -11 | 2 | 47
CN(C)CCCN(C(=O)c1nc2ccccc2s1)c1nc2ccc(F)cc2s1 | 2 | 18 | -32 | -4 | · | -20
CC(C)CCNC(=O)CN(C(=O)CCC(=O)Nc1nccs1)c1ccc2c(c1)OCCO2 | -6 | 78* | 26 | -19 | 5 | 69*
NC(=O)c1ccccc1NC(=O)/C=C/c1cccc(Cl)c1 | 20 | -4 | -275 | -133 | -3 | -57
CC1(C(=O)NS(=O)(=O)c2cccc(Cl)c2)CCN1C(=O)C/C=C/c1ccccc1 (stereo not drawn) | -12 | -12 | 2 | · | · | -4
O=C(N/N=C/c1cccs1)c1ccc2c(c1)OCO2 | 76* | 42 | -66 | -65 | 2 | -30
CNC(=O)C[C@@H]1C(=O)N(C2CCCCC2)CC1(C)C | -4 | -6 | 9 | · | · | -1
COc1cccc2c1C(=O)c1c(O)c3c(c(O)c1C2=O)C[C@@](O)(C(=O)CO)C[C@@H]3OC1CC(N)C(O)C(C)O1 (stereo partly drawn) | 45 | 76* | -2 | · | · | -18
Cc1ccccc1Cn1c(C)c(C(=O)N(C)Cc2ccc(F)cc2)sc1=O | 1 | 1 | -18 | · | · | -4
Cc1nn(-c2nc3ccccc3[nH]2)c(=O)c2ccccc12 | 96* | 105* | 95* | 115* | 99* | 92*
NC(Cc1ccc(C(F)(F)F)cc1)c1csc(NC(=O)Nc2ccccc2Oc2ccccc2)n1 (stereo not drawn) | 87* | 27 | 19 | · | · | 7
Nc1ccccc1CCc1ccccc1N | -9 | -18 | -15 | · | · | 11
CCCCC(=O)Nc1cc(N(C)C)nc2ccccc12 | -1 | -3 | 18 | 10 | 0 | -9
C=CC[C@H](CC(=O)N(CCO)Cc1ccccc1)C(=O)N[C@H](COC(=O)[C@@H](CC=C)Cc1ccc(F)cc1)Cc1c[nH]c2ccccc12 | 10 | 60* | -11 | · | · | 40
O=S(=O)(Cc1cc(Cl)nc(-c2ccccc2)n1)c1ccccc1 | 11 | -25 | 7 | -2 | 2 | -9
COc1cc(NC(=O)N2CCNC2=O)cc(C(=O)Nc2cccc(C(F)(F)F)c2)c1 | 17 | 1 | 1 | 68* | · | -18
O=S(=O)(Nc1cc(Cl)ccc1-n1cncn1)c1cc(Br)ccc1Br | 16 | 46 | -7 | · | · | 58*
SMILES | C8 TRAIL sens | TWEAK Fn14 block | HIF-2a block | aSyn UTR inh | HSP90 refold inh | TROY signal inh
Cn1cc(Cc2ccccc2)c(=O)c(Cc2ccccc2)c1 | -8 | 22 | 1 | · | · | -12
COc1ccccc1C=NN=C(N)C(N)=NN=Cc1ccccc1OC | 0 | 8 | -13 | · | · | 2
CCNC(=O)N(C)C[C@H]1N[C@@](Cc2ccccc2)(C(=O)OC)[C@H]2C(=O)N(C)C(=O)[C@@H]12 | -10 | 6 | -1 | · | · | -4
CC1CCCC(NC(=O)COC(=O)CN2C(=O)C3CCCCC3C2=O)C1C (stereo not drawn) | -8 | 50* | 24 | -25 | -2 | 11
CCN(Cc1ccccc1)S(=O)(=O)c1ccc(C(=O)N2CCN(c3nc4ccccc4s3)CC2)cc1 | 24 | 93* | -28 | 28 | -1 | 46
Cc1ccc(-c2nc3c4ccccc4ccn3c2Cc2ccccc2C(F)(F)F)cc1 | 6 | 6 | -10 | · | · | -38
CCOc1ccc(C(C)=O)cc1COc1cccnc1[N+](=O)[O-] | 5 | 39 | 22 | -45 | 5 | 60*
O=C1CCCC2=C1C(c1cccc(O)c1)C1=C(N2)c2ccccc2C1=O (stereo not drawn) | 0 | 12 | 17 | -4 | -3 | 6
CCCCC(=O)Nc1ccc(N2CCCC2)cc1 | -21 | -13 | -20 | -3 | 3 | 29
COc1ccccc1C(=O)Nc1nc(-c2ccc3c(c2)OCCO3)cs1 | -20 | 5 | -95 | -3 | 1 | 51*
COc1ccc(C2/C=C\CN(C(=O)Nc3ccc(C(F)(F)F)cc3)CC(=O)N2Cc2ccc(F)cc2)cc1 (stereo not drawn) | 47 | 20 | -40 | 71* | · | 46
CC1CCCCN1c1ncnc(N)c1[N+](=O)[O-] (stereo not drawn) | -13 | 61* | 14 | 15 | 0 | 37
CN(C)C(=O)NC1c2ccccc2-c2ccccc21 | -6 | 0 | 8 | -2 | -1 | -18
Cc1ccc(C2=NOC(=O)/C2=C\c2ccc(C)o2)cc1 | 4 | 6 | 42* | -17 | 2 | -29
CC(=O)c1ccc2noc(-c3ccc(C)cc3)c2c1 | 2 | -26 | -134 | -37 | 1 | -21
N/C(=N\OC(=O)c1ccccc1)C(C(=O)NOC(=O)c1ccccc1)C1CCCCC1 (stereo not drawn) | 91* | -5 | -154 | · | · | -48
Nc1nc(N)c2nc(-c3ccccc3)c(N)nc2n1 | 79* | 3 | -22 | 35 | 1 | -9
CC(=O)Nc1ccc(/C(C)=N/NC(=O)c2ccc(F)cc2)cc1 | 2 | -5 | 0 | -40 | 1 | -40
CC1(C(=O)NS(=O)(=O)c2ccc(C#N)cc2)CCN1C(=O)C1CCCCC1 (stereo not drawn) | 6 | 14 | 9 | · | · | 11
CC(C)C#Cc1ccc2c(c1)O[C@@H](CN(C)S(=O)(=O)c1cn(C)cn1)[C@@H](C)CN([C@H](C)CO)S2(=O)=O | -12 | -5 | -7 | · | · | -8
CCc1ccc(-c2nc(CN3CCC(C(=O)N4CCN(c5ccccc5)CC4)CC3)c(C)o2)cc1 | 25 | 94* | -9 | -9 | 13 | 27
Cc1ccc(-c2ccc(=O)n(CCC(=O)NCCN3CCCCC3C)n2)cc1 (stereo not drawn) | -1 | 87* | 8 | -2 | 2 | ·
